# From PubChem BioAssay (NCATS)
# Results filed as inconclusive are left out. Entries that show only a call come without a potency. The source made the active and inactive calls. Calls come from the whole dose curve; as a rule, active = well fitted curve in the direction sought with a large enough effect; inconclusive = small, poorly fitted or top-dose-only effect, or another doubt; inactive = no such curve, though single readings can be large; an effect the other way counts as inactive or inconclusive.
# How the values were obtained:
# [1] = molecular target: Metallo-beta-lactamase type 2 (Klebsiella pneumoniae) (UniProt C7C422); assay: qHTS to identify inhibitors of the New Delhi Metallo-beta-lactamase (NDM): assay validation screen against the NCATS LOPAC Collection (AID 1794843);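 note: nitrocefin turnover by NDM-1 measured as 485 nm absorbance at plateau; series mostly up to about 38 µM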
# In short: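 NDM-1 at 2 nM final in 50 mM HEPES pH 7.0 with 1 uM ZnSO4 and 0.01% Tween20 was preincubated with library compounds in DMSO. Nitrocefin (50 uM stock) was then added, and absorbance at 485 nm was read at the kinetic plateau.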
# [2] = molecular target: Glutathione peroxidase 1 (Homo sapiens) (UniProt P07203); assay: Primary qHTS Assay for Inhibitors of Recombinant Selenoprotein Glutathione Peroxidase 1 (GPX1) (AID 1845191); note: nearly all actives have a fitted effect of over 65% in size; note: potency is the fitted concentration of half-maximal effect
# In short: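 NADPH consumption tracked by fluorescence at 340/450 nm between t=0 and t=15 min, room temperature. Final mix: 10 nM GPX1, 100 nM glutathione reductase, 1 mM GSH, 0.5 mM NADPH, 0.5 mM cumene hydroperoxide, 0.01% BSA; 30 min compound–enzyme preincubation.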
# [3] = molecular target: Phospholipid hydroperoxide glutathione peroxidase GPX4 (Homo sapiens) (UniProt P36969); assay: Primary qHTS Assay for Inhibitors of Recombinant Selenoprotein Glutathione Peroxidase 4 (GPX4) (AID 1845192); note: nearly all actives have a fitted effect of over 65% in size; note: potency is the fitted concentration of half-maximal effect
# In short: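 NADPH consumption followed by fluorescence at 340/450 nm, t=0 and after 15 min at room temperature. Reaction started with cumene hydroperoxide (0.5 mM final) after 30 min compound–GPX4 preincubation; final 200 nM GPX4, 100 nM GR, 1 mM GSH, 0.5 mM NADPH.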
# Phospholipid hydroperoxide glutathione peroxidase GPX4 (Homo sapiens), sequence (P36969 whole entry, looked up): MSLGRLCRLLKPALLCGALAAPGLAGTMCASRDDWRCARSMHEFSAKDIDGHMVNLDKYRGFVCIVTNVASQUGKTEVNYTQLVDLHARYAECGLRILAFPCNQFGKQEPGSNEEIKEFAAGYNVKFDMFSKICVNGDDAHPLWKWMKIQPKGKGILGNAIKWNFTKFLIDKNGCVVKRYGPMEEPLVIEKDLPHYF
# Glutathione peroxidase 1 (Homo sapiens), sequence (P07203 whole entry, looked up): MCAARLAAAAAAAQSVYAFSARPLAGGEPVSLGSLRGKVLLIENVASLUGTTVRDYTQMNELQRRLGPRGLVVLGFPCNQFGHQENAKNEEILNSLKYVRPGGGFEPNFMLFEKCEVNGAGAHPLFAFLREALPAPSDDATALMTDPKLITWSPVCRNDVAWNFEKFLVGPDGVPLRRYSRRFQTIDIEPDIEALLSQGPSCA
# Metallo-beta-lactamase type 2 (Klebsiella pneumoniae), sequence (C7C422 whole entry, looked up): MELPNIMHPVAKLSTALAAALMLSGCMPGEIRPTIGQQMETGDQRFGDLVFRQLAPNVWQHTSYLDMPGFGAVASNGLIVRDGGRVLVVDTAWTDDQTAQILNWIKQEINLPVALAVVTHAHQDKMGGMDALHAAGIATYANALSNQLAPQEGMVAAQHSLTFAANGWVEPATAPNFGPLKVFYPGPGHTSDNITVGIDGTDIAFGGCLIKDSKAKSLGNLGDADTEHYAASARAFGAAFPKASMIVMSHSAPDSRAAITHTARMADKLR
SMILES,Potency [1],Potency [2],Potency [3]
CCCCCCCC/C=C\CCCCCCCC(=O)NCCO,inactive,inactive,inactive
COc1ccc(-c2cc(=O)c3c(O)c(OC)c(OC)cc3o2)cc1O,inactive,inactive,inactive
S=C(S)OC1CC2CC1C1CCCC21 (stereo not given),inactive,inactive,inactive
CC(N)C(=O)OC(C)(C)Cc1ccc(Cl)cc1 (stereo not given),inactive,inactive,inactive
O=C(c1ccc(Cl)cc1)N1CCN(c2ccc([N+](=O)[O-])c3ncccc23)CC1,–,inactive,inactive
C=CCCCCCCCCC(=O)O,–,inactive,inactive
CCOC(=O)c1ccccc1O,–,inactive,inactive
NC[C@H]1O[C@@H](n2cnc3c(N)ncnc32)[C@H](O)[C@@H]1O,–,inactive,inactive
CCCCCCCCCCCCCCCC(=O)OC(C)C,–,inactive,inactive
CO[C@@]1(NC(=O)Cc2cccs2)C(=O)N2C(C(=O)O)=C(COC(N)=O)CS[C@@H]21,–,6.4 µM (active),inactive
CCCC(=O)OC[C@@H](OC(=O)CCC)[C@@H](OC(=O)CCC)[C@H](Cn1c2nc(=O)[nH]c(=O)c-2nc2cc(C)c(C)cc21)OC(=O)CCC,–,inactive,–
CC[C@H]1OC(=O)[C@H](C)[C@@H](O[C@H]2C[C@@](C)(OC)[C@@H](O)[C@H](C)O2)[C@H](C)[C@@H](O[C@@H]2O[C@H](C)C[C@H](N(C)C)[C@H]2O)[C@](C)(O)C[C@@H](C)C(=O)[C@H](C)[C@@H](O)[C@]1(C)O,–,inactive,inactive
CN(C)c1nc2c(Br)c(Br)c(Br)c(Br)c2[nH]1,–,inactive,–
O=C(CCc1ccncc1)NNC(=O)N1Cc2ccccc2Oc2ccc(Cl)cc21,–,inactive,inactive
NC(N)=NC(=O)c1nc(Cl)c(N2CCCCCC2)nc1N,–,inactive,inactive
N#C/C(=C\c1ccc(O)c(O)c1)C(=O)NCc1ccccc1,–,inactive,inactive
Nc1nc(Cl)nc2c1ncn2[C@@H]1O[C@H](CO)[C@@H](O)[C@H]1O,–,inactive,inactive
c1ccc2sc(SN3CCOCC3)nc2c1,–,20.2 µM (active),inactive
C=C[C@@H]1CN2CC[C@@H]1C[C@H]2[C@H](O)c1ccnc2ccc(OC)cc12,–,inactive,inactive
O=C(O)c1cc(=O)c2ccccc2[nH]1,–,inactive,inactive
c1ccc(-c2ccccn2)nc1,–,inactive,inactive
Cn1c(=O)c(-c2c(Cl)cccc2Cl)cc2cnc(Nc3ccc(N4CCOCC4)cc3)nc21,–,inactive,inactive
COCCOc1cc2ncnc(Cl)c2cc1OCCOC,–,inactive,inactive
CN(C)[C@@H]1C(=O)C(C(=O)NCN2CCCC2)=C(O)[C@@]2(O)C(=O)C3=C(O)c4c(O)cccc4[C@@](C)(O)C3C[C@@H]12 (stereo not given in full),–,inactive,inactive
CC1(C)S[C@@H]2[C@H](NC(=O)[C@H](N)c3ccccc3)C(=O)N2[C@H]1C(=O)O,–,inactive,–

SMILES,Potency [1],Potency [2],Potency [3]
C=C[C@H]1CN2CC[C@@H]1C[C@@H]2[C@@H](O)c1ccnc2ccc(OC)cc12,–,inactive,inactive
CCCCCC[C@@H](O)C/C=C\CCCCCCCC(=O)O,–,inactive,–
[O-][n+]1ccccc1SSc1cccc[n+]1[O-],–,inactive,inactive
Cc1c(Nc2ncccc2C(=O)O)cccc1C(F)(F)F,–,inactive,inactive
CC(C(=O)O)c1ccc(C(=O)c2ccccc2)s1 (stereo not given),–,inactive,inactive
CN=c1nc(-c2ccccc2)n(-c2ccccc2)s1,–,inactive,inactive
CNC(=O)c1c(I)c(NC(=O)CCCCC(=O)Nc2c(I)c(C(=O)O)c(I)c(C(=O)NC)c2I)c(I)c(C(=O)O)c1I,–,inactive,inactive
COc1ccc(/C=C/c2nc(NCCCN(C)C)c3ccccc3n2)cc1,–,inactive,inactive
Cc1cn([C@H]2CC(N=[N+]=[N-])[C@@H](CO)O2)c(=O)[nH]c1=O (stereo not given in full),–,inactive,inactive
C=CCc1cccc(/C=N/NC(=O)CN2CCN(Cc3ccccc3)CC2)c1O,–,inactive,inactive
NS(=O)(=O)C#Cc1ccccc1,–,inactive,inactive
COC(=O)c1c(C)[nH]c(C)c1C(=O)c1ccccc1Cc1ccccc1,–,inactive,inactive
C#C[C@]1(O)CC[C@H]2[C@@H]3CCc4cc(O)ccc4[C@H]3CC[C@@]21C,–,inactive,inactive
Nc1c(CC(=O)O)cccc1C(=O)c1ccc(Br)cc1,–,inactive,inactive
CN1C2CC(OC(=O)[C@H](CO)c3ccccc3)CC1C1OC12 (stereo not given in full),–,inactive,inactive
C[N+](C)(C)CCOP(=O)(O)OP(=O)([O-])OC[C@H]1O[C@@H](n2ccc(N)nc2=O)[C@H](O)[C@@H]1O,–,inactive,inactive
CCCCCCCC/C=C/C(=O)O,–,inactive,inactive
NCCCS(=O)(=O)O,–,inactive,inactive
C[N+]1(C)C2CC(OC(=O)[C@H](CO)c3ccccc3)CC1C1OC12 (stereo not given in full),–,inactive,inactive
CCCCCCCCc1ccc(-c2ccc(C(=O)O)cc2)cc1,–,inactive,inactive
CN[C@H](CC(C)C)C(=O)N[C@H]1C(=O)N[C@@H](CC(N)=O)C(=O)N[C@H]2C(=O)N[C@H]3C(=O)N[C@H](C(=O)N[C@H](C(=O)O)c4cc(O)cc(O)c4-c4cc3ccc4O)[C@H](O)c3ccc(c(Cl)c3)Oc3cc2cc(c3O[C@@H]2O[C@H](CO)[C@@H](O)[C@H](O)[C@H]2O[C@H]2C[C@](C)(N)[C@H](O)[C@H](C)O2)Oc2ccc(cc2Cl)[C@H]1O,–,inactive,inactive
CN(C)CCn1nnnc1SCC1=C(C(=O)O)N2C(=O)[C@@H](NC(=O)Cc3csc(N)n3)[C@H]2SC1,–,4.53 µM (active),12.6 µM (active)
CCCCCCCCCCCCCCCC(=O)OC(CC(=O)O)C[N+](C)(C)C (stereo not given),–,inactive,inactive
Cc1c(C(=O)O)c(O)cc2c1C(=O)c1c(O)c([C@@H]3O[C@H](CO)[C@@H](O)[C@H](O)[C@H]3O)c(O)c(O)c1C2=O,–,inactive,inactive
Nc1nc(Nc2ccccc2)nc2c1ncn2[C@@H]1O[C@H](CO)[C@@H](O)[C@H]1O,–,inactive,inactive
